{"source": "PubChem BioAssay AID2013", "about": "(Sanford-Burnham Center for Chemical Genomics, 2009)", "note": "Among all 290,000 compounds or so, about 370 (0.13%) were called active. Shown is part of a subset that was picked to be rich in actives. Results with a measured potency or affinity are listed apart. Values without a mark were called inactive.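 Rule for the calls: active = spots per cell inhibited over 60%, with over 100 cells counted and total cytoplasm intensity under 500,000; inconclusive = wells with under 100 cells, flagged as likely toxic; inactive = the rest.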"}
{"biological_target": "G-protein coupled receptor 55 (Homo sapiens) (UniProt Q9Y2T6)", "sequence (Q9Y2T6 whole entry, looked up)": "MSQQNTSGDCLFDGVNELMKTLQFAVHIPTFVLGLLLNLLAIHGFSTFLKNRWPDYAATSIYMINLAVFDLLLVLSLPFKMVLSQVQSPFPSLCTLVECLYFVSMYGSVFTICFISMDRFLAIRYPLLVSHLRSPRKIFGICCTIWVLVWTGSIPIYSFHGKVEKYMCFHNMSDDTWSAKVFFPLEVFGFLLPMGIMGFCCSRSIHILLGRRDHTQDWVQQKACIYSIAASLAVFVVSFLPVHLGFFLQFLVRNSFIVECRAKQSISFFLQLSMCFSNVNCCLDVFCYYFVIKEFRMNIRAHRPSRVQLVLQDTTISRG", "assay": "inhibition of LPI-stimulated GPR55 beta-arrestin translocation – imaging, U2OS, beta-arrestin-GFP, LPI agonist, primary screen (AID 2013);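 note: U2OS cells stably carrying GPR55 and arrestin-GFP stimulated by 5 µM LPI near EC80; imaged beta-arrestin-GFP aggregate spots per cell after agonist stimulation; plate controls were LPI-stimulated DMSO wells for no effect and DMSO wells without LPI for full effect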", "details": "LPI antagonism, at 10 µM, active compounds read high", "units": {"inhibition": "%"}}
{"molecule": "CN(C)CCN(Cc1ccccc1)c1nccc(N(C)C)c1C#N", "inhibition": 7.4}
{"molecule": "CC1CN(S(=O)(=O)c2ccc(NC(=O)CCN3C(=O)c4ccccc4C3=O)cc2)CC(C)O1", "note": "(stereo not given)", "inhibition": 4.4}
{"molecule": "CCOC(=O)c1sc2nc(N3CCOCC3)c3c(c2c1N)CC(C)(C)N(C)C3", "inhibition": -4.1}
{"molecule": "C#CCN1C(=O)S/C(=C\\c2ccc(-c3ccc(Cl)c(C(=O)O)c3)o2)C1=O", "inhibition": -15.9}
{"molecule": "Cc1ccc(NS(=O)(=O)c2cccc(C(=O)O)c2)cc1S(=O)(=O)N1CCCCC1", "inhibition": 5.9}
{"molecule": "CCCN1C2CCCC1CC(NC(=O)c1cc(OC)cc(OC)c1)C2", "note": "(stereo not given)", "inhibition": 4.9}
{"molecule": "Cc1ccc(SCC(=O)N(C)C2CCS(=O)(=O)C2)cc1", "note": "(stereo not given)", "inhibition": -5.3}
{"molecule": "COCc1nnc(NC(=O)C2CC(=O)N(C3CCCC3)C2)s1", "note": "(stereo not given)", "inhibition": 8.2}
{"molecule": "Cc1nc(N2CCOCC2)c(C#N)c2c1COC(C)(C)C2", "inhibition": -9}
{"molecule": "Cc1cc(Nc2ccc(F)cc2F)n2ncnc2n1", "inhibition": -4.7}
{"molecule": "CC(C)(C)c1ccc(O)c(N=Cc2cc3c(cc2[N+](=O)[O-])OCO3)c1", "inhibition": -3.2}
{"molecule": "CCOC(=O)C1CCCN(S(=O)(=O)c2cc(Br)cc3c2N(C(=O)CC)CC3)C1", "note": "(stereo not given)", "inhibition": -0.6}
{"molecule": "NS(=O)(=O)c1ccc(NC(=O)C(Sc2ccccc2)c2ccccc2)cc1", "note": "(stereo not given)", "inhibition": 12.2}
{"molecule": "Nn1c(SCC(=O)Nc2ccc(F)cc2)nnc1-c1cccnc1", "inhibition": 16.8}
{"molecule": "O=C(CN(C(=O)CCC(=O)Nc1nccs1)c1ccc(F)cc1)NCC1CCCO1", "note": "(stereo not given)", "inhibition": 15}
{"molecule": "COc1ccccc1CNC(=O)CSc1nc2ccccc2c(=O)n1CCCN1CCOCC1", "inhibition": 1.4}
{"molecule": "Cc1cccc(C)c1NC(=O)Cn1c(=O)c2cccn2c2ccccc21", "inhibition": 3.5}
{"molecule": "Cc1cc(C)c2nc(-c3ccccn3)cc(C(=O)Nc3cc(C)on3)c2c1", "inhibition": 1.5}
{"molecule": "Cc1cccn2c(=O)c3cc(C(=O)NCc4ccco4)c(=N)n(C(C)C)c3nc12", "inhibition": 45.5}
{"molecule": "CN(c1ccccc1)S(=O)(=O)c1ccc(NC(=O)C2CCCCC2C(=O)O)cc1", "note": "(stereo not given)", "inhibition": 45.5}
{"molecule": "COCCNC(=O)c1ccccc1NC(=O)CN(c1ccc2c(c1)OCO2)S(C)(=O)=O", "inhibition": 6.3}
{"molecule": "O=C(O)c1cc2c(cc1NC(=O)c1ccccc1OC(F)F)OCCCO2", "inhibition": -0.6}
{"molecule": "O=C(NC12CC3CC(CC(C3)C1)C2)c1ccc(-c2cccc(Cl)c2)o1", "inhibition": 2.9}
{"molecule": "NC(=O)[C@@H]1CCOc2c(F)cc([N+](=O)[O-])cc2C(=O)N[C@@H](CO)C(=O)NCC(=O)N1", "inhibition": 1.8}
{"molecule": "COc1ccc(S(=O)(=O)N(CC(=O)N2CCCCCC2)c2ccccc2OC)cc1", "inhibition": 9.8}
